Measured values taken from PubChem BioAssay (NCI).
Values joined by “and” are separate entries in the source; they are usually repeats but may differ in a detail not shown here. Identical values can stand only once. Compounds without any hit were thinned out: in the full panel of roughly 83,000, 20% have a hit.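 Percent growth is the endpoint: 0 to 100 indicates growth inhibition (40 means 60% inhibition), 0 means no net growth, and negative values indicate cell death.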 Values without a mark were called inactive. Active and inactive are the calls of the source. Rule for the calls: active = growth percent below 10; inactive = the rest.

System: MDA-MB-468 breast
Assay: NCI-60 one-dose screen, 48 h (100 = growth as untreated, 0 = no growth, -100 = all killed)
Settings: 10 µM unless noted

Compound | growth
Clc1cc(Cl)cc(-c2ccc(-c3ccc(/C=N/NC4=NCCN4)cc3)s2)c1 | -3.62% (active)
C=C(C)[C@@H]1CC[C@]2(C(=O)N3CCCNCC3)CC[C@]3(C)[C@H](CC[C@@H]4[C@@]5(C)CCC(=O)C(C)(C)[C@@H]5CC[C@]43C)[C@@H]12 | 90.8%
C#CCOc1ccc2ncnc(Nc3cccc(NC(=O)C=C)c3)c2c1 | 41.6%
Cc1c(C(=O)O)nnn1-c1nccs1 | 107%
Oc1c(CN2CCCCC2)ccc2cccnc12 | 72.3% and 81.8%
COc1cc(-c2csc(NC(=O)Nc3ccc(Cl)cc3Cl)n2)cc(OC)c1OC | 17.7%
CCOC(=O)N1CCc2c(sc3c2C(=O)N[C@H](c2ccc(OC)cc2)N3)C1 | 101%
COc1ccccc1-n1cc(C#N)c(N)c1C(=O)c1ccc(Cl)cc1 | 51.6%
COCc1nc2ccccc2[nH]1 | 102%
CC(C)(C)CC(C)(C)c1ccc(OCCOCCSC(=N)N)cc1 | -47.3% (active)
C=C(C)[C@@H]1CC[C@]2(C(=O)N3CCNCC3)CC[C@]3(C)[C@H](CC[C@@H]4[C@@](C)(CCC(=O)N5CCNCC5)[C@H](C(=C)C)CC[C@]43C)[C@@H]12 | 49.5%
COc1cc(O)c2c(c1)/C=C/C[C@H](O)[C@H](O)C(=O)/C=C\C[C@H](C)OC2=O | -24.3% (active)
CN(C)c1ccc(/C=C2\C=C(c3nc4ccccc4s3)OC2=O)cc1 | 79.8%
O=c1[nH]c2ccccc2cc1-c1nnc(Cc2ccccc2)o1 | 53.9%
CC(=O)Oc1ccc(O)cc1 | 95.5%
CC(C)(C)OC(=O)N1C(=O)c2c(c3c4ccccc4[nH]c3c3ccc4ccccc4c23)C1=O | 75.6%
CCOC(=O)c1cnn(CC(O)CC)c1NC(=O)NCc1ccccc1C(F)(F)F (centres undefined) | 106%
CC1CN(CCCOC(=O)Nc2ccc(Cl)cc2)CCN1C(C)(C)C (centres undefined) | 104%
O=C1/C=C/[C@@H](O)[C@@H]2C[C@@H](O)C[C@H]2/C=C/CCC[C@H](CCc2ccccc2)O1 | -43.7% (active)
CCCCC(=O)Nc1ncc(Cc2ccccc2Cl)s1 | 14.1%

Compound | growth
CN1C(=O)C2(SCC(C(=O)NCc3ccccc3)N2C(=O)C2CCCCC2)c2ccccc21 (centres undefined) | 98.2%
CC1=C(C(=O)Nc2ccc(F)cc2)C(c2ccc(C)cc2)C2=C(CC(C)(C)CC2=O)N1 (centres undefined) | 84.7%
Cn1cc(-c2csc(-c3c[nH]c4ccccc34)n2)c2cccnc21 | -22% (active)
NC(=O)c1nc2c([nH]c1=O)CCCC2 | 95%
Clc1ncccc1Nc1ccc2nnc(-c3ccncc3)n2n1 | 99.9%
NC(=S)NN=C1CCCC1 | 14.1%
CC(=O)N1N=C(c2ccc(Nc3nc(Nc4ccc(F)cc4)nc(Nc4ccc(Cl)cc4)n3)cc2)CC1c1ccc(N(C)C)cc1 (centres undefined) | 56.2%
CCOc1ccc2nc(-c3cccc(OCC(=O)NC(C)C)c3)nc(Nc3ccc(-c4cn[nH]c4)cc3)c2c1 | 21%
C1=Cc2ccccc2N(c2nnc(-c3ccccc3)o2)c2ccccc21 | 98.7%
CNC(=O)c1cc(Oc2ccc(CC(=O)Nc3cc(C(C)(C)C)cn3C)cc2)ccn1 | 29.5%
COc1cc(/C=C2\CN(S(=O)(=O)c3ccccc3)C/C(=C\c3cc(CN4CCCC4)c(O)c(OC)c3)C2=O)cc(CN2CCCC2)c1O | -32.1% (active)
COc1cc(F)c(-c2nc3c(C)cccc3n2Cc2c(F)cccc2F)c(F)c1 | 65.5%
CCn1c(SCC(=O)Nc2cccc(C(=O)/C=C/c3ccc(C)cc3)c2)nc2ccccc2c1=O | 58.7%
CCOC(=O)c1cc2c(=O)oc3ccccc3c2oc1=O | 88.2%
Cc1ccc(C(=O)Nc2cccc(F)c2)cc1NC(=O)C1(c2ncnc3[nH]ccc23)CC1 | 85.8%
COc1cc(OC)c(/C=C/C(=O)c2c(O)cc(OC)c(C3CCN(C)CC3)c2OC)c(OC)c1 | -91.1% (active)
Cc1cc(=O)n(Nc2ccccc2)c(O)c1C#N | 108%
COc1cc2ncnc(Nc3ccc(F)c(Cl)c3)c2cc1OCC(=O)N1CCCCC1 | -41.9% (active)
O=C1/C(=C/c2cc(F)cc(F)c2)Cc2cc(F)cc(F)c21 | 74.1%
